Assay [1] in a line: inhibitors of TNFa-induced NFkB p65 translocation, primary screen, imaging, HUVEC, MLSMR starter and 10KST1 sets (AID 438;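 active = inhibition above 20% together with a positive visual image hit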;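 note: compound added about 3h40 before a 20 min TNFalpha stimulation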;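 for inhibition: signal is the nuclear over cytoplasmic p65 intensity ratio per well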). Conditions: HUVEC TNFa-induced p65 nuclear translocation; cell count: measured here: nuclei count (cytotoxicity indicator), at 2.08 µM; inhibition: at 2 µM, stronger effect = higher value, 0% TNFa-plus-vehicle, 100% no-TNFa wells.
Assay [2] can be described thus: reduction of polyQ htt aggregates in cells – imaging, exon1htt(103Q)mCFP cells, high-content imaging, primary screen (AID 483;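 active = visual image review flags a hit and inhibition of aggregation exceeds 20%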;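 note: compound exposure lasted 3 days before fixation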;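 for nuclei count: percent of the per-plate median nuclei count of sample wells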). The settings on record: exon1htt(103Q)mCFP cell line, aggregate imaging, at 2 µM; inhibition of aggregation: stronger effect = higher value; nuclei count: measured here: cell count, toxicity.
The nature of assay [3]: endothelial E-selectin expression blockers – imaging, HUVEC, immunofluorescence, MLSMR starter and 10KST1 sets, primary screen (AID 487;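 active = visually confirmed hit in the image check and inhibition above 20%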;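 for inhibition: signal is fraction of cell area covered by stained E-selectin grains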;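 for nuclei count: 100% = median nuclei count of all wells on the same plate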). Conditions: HUVEC TNFalpha-induced E-selectin immunofluorescence imaging, at 2 µM; inhibition: stronger effect = higher value; nuclei count: measured here: cell number, toxicity.
Assay [4] concerns the target Voltage-gated potassium channel subunit beta-2 (Rattus norvegicus) (UniProt P62483). The assay can be described thus: inhibitors of rat Kvbeta2 reductase activity – biochemical, NADPH fluorescence, primary screen (AID 622;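 active = fluorescence slope higher than the sample average by over 3 SD, cut at about -0.22 in these data, passing the limit was not always enough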;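 note: slope of raw intensity against log time taken from 70 to 1610 s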). Conditions: recombinant KvBeta, 4-cyanobenzaldehyde reduction, at 10 µM, stronger effect = higher value.
For assay [5] the target is unchanged. The assay can be described thus: enhancers of rat Kvbeta2 NADPH turnover – biochemical, NADPH fluorescence, primary screen (AID 623;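 active = NADPH fluorescence slope more negative than the mean of all samples by about 3 SD, 99.7% confidence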;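 note: fluorescence intensity change per second fitted from 20 to 320 s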). Conditions: Recombinant KvBeta, NADPH fluorescence decrease slope, 10 min; at 10 µM; stronger effect = lower value.
Assay [6] has as its target Alpha-2C adrenergic receptor (Homo sapiens) (UniProt P18825). As to the kind of experiment: compounds altering alpha2C-coupled GIRK flux – cell-based, HEK293 alpha2C/GIRK1/2, thallium flux, primary screen (AID 624;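 active = fluorescence slope after compound addition differing from the mean of all screened samples at 99.7% confidence, in either direction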;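 note: slope of fluorescence ratio to pre-addition baseline per second over 15 to 24 s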). Conditions: thallium flux BTC fluorescence, at 10 µM, actives lie on both sides.
Assay [7] can be described thus: blockers of RIG-like receptor reporter activation – cell-based, Sendai virus stimulus, luciferase, 10K MLSCN set, TLR/RLR signaling modifier project, primary screen (AID 602276).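 Note: firefly luciferase from ISG56 promoter only with Renilla not read in this screen; 0% = Sendai virus plus DMSO and 100% = medium plus DMSO without virus.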 The settings on record: HEK293 RL24 IRF3 luciferase reporter, at 10 µM, stronger effect = higher value. For orientation: In a reporter assay the amount or activity of a reporter protein is the signal.

Assay [8] in a line: TLR3 IRF3 reporter activation blockers – cell-based, poly I:C stimulus, luciferase, 10K MLSCN set, primary screen (AID 602277;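 active = inhibition of the reporter signal at or above 50%; inactive = inhibition below 50%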). The settings on record: HEK293-TLR3 RL24 IRF3 luciferase reporter, at 10 µM, stronger effect = higher value.

The source made the active and inactive calls.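 Rule for the calls, unless noted: active = inhibition at or above 50% at 10 µM; inactive = inhibition below 50%.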

Chain of Alpha-2C adrenergic receptor (Homo sapiens) (P18825 whole entry, looked up): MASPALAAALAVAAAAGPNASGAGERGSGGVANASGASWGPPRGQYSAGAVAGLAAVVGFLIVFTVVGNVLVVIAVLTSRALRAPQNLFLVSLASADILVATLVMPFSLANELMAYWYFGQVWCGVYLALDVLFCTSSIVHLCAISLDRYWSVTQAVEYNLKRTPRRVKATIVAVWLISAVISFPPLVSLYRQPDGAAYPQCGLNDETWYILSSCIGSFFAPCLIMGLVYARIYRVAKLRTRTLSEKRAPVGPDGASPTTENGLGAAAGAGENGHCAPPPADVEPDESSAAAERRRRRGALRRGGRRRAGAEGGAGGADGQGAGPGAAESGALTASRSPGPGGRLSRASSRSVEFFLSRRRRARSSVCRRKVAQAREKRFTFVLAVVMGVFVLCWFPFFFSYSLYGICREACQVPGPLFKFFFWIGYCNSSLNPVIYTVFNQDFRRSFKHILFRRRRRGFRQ
Chain of Voltage-gated potassium channel subunit beta-2 (Rattus norvegicus) (P62483 whole entry, looked up): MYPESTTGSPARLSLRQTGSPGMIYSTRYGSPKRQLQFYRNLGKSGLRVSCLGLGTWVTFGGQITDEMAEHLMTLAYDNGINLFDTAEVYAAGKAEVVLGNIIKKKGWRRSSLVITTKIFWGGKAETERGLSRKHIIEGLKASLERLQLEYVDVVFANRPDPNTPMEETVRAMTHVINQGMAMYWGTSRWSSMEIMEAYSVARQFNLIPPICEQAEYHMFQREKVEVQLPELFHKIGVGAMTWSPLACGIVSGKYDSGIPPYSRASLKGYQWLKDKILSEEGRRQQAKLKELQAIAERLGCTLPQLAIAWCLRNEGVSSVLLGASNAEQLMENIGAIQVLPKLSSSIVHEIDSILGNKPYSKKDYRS

By inhibition is commonly meant the change of the read-out against control, counted positive when it falls. For `COc1cccc(-c2nc(CS(=O)(=O)CC(=O)NCc3ccc(Cl)cc3)c(C)o2)c1`, the cell count in assay [1] was 840. The inhibition in assay [1] was -2.3% (inactive); in assay [3], -41.4% (inactive); in assay [7] it was -3.28% (inactive); in assay [8], 18% (inactive). In addition, the inhibition of aggregation in assay [2] was -4.4% (inactive). In addition, the nuclei count in assay [2] came out at 122%; in assay [3], 118%. Also, the fluorescence slope in assay [4] is -0.554 (inactive). In assay [5], the NADPH fluorescence slope was 1.6e-06 (inactive). For the same compound, the slope in assay [6] was 0.00669 (inactive).

As to `COc1ccc(NC(=O)C2CCCN(S(=O)(=O)c3cccc4cccnc34)C2)cc1OC` (centres undefined), the cell count in assay [1] stood at 551. Also, the inhibition in assay [1] is -2.6% (inactive); in assay [3] it was -24.3% (inactive); in assay [7] it was 14.2% (inactive); in assay [8], 24.7% (inactive). Moreover, in assay [2], the inhibition of aggregation was -0.5% (inactive). In addition, the nuclei count came to 104% in assay [2] and 109% in assay [3]. Besides, the fluorescence slope in assay [4] was -0.559 (inactive). For the same compound, the NADPH fluorescence slope in assay [5] is 8e-06 (inactive). In assay [6], the slope was 0.007 (inactive).

Regarding `Cc1nc2ccccn2c1/C(O)=C1\C(=O)C(=O)N(CCCN(C)C)C1c1ccc(F)cc1` (centres undefined), in assay [1], the cell count was 507. The inhibition was 21.6% (inactive) in assay [1], -54.5% (inactive) in assay [3], 6.26% (inactive) in assay [7] and 3.28% (inactive) in assay [8]. Moreover, the inhibition of aggregation in assay [2] was -28.8% (inactive). Moreover, the nuclei count in assay [2] turned out to be 92.5%; in assay [3], 122%. The fluorescence slope in assay [4] is -0.566 (inactive). Besides, the NADPH fluorescence slope in assay [5] is 1.9e-05 (inactive). In addition, the slope in assay [6] was 0.00687 (inactive).

In the case of `COc1cccc(-n2c(SCC(=O)Nc3cc(C)on3)nc3c([nH]c4ccccc43)c2=O)c1`, in assay [1], the cell count was 600. For the same compound, the inhibition is 8% (inactive) in assay [1], -41% (inactive) in assay [3], 24% (inactive) in assay [7] and 28.7% (inactive) in assay [8]. In assay [2], the inhibition of aggregation is -10.2% (inactive). Also, the nuclei count in assay [2] was found to be 89.7%; in assay [3] it was 118%. Moreover, in assay [4], the fluorescence slope was -0.539 (inactive). Moreover, the NADPH fluorescence slope in assay [5] was -7.7e-06 (inactive). In addition, the slope in assay [6] is 0.00757 (inactive).

In the case of `CCN(CC)c1ccc(-c2c(C#N)c(N)nc(OC)c2C#N)cc1`, the cell count in assay [1] worked out at 426. In addition, the inhibition in assay [1] was -3.8% (inactive); in assay [3], -13.4% (inactive); in assay [7], -0.552% (inactive); in assay [8], 18.3% (inactive). In addition, the inhibition of aggregation in assay [2] was -21% (inactive). In addition, the results for the nuclei count in assay [2] and in assay [3] were 112% and 113%, respectively. In addition, in assay [4], the fluorescence slope is -0.0839 (inactive). Moreover, in assay [5], the NADPH fluorescence slope was 5.4e-06 (inactive). Moreover, the slope in assay [6] was 0.00577 (inactive).

In the case of `O=C1CC(N2CCN(c3ccc(Cl)c(Cl)c3)CC2)C(=O)N1` (centres undefined), the cell count in assay [1] amounted to 361. In addition, the inhibition was 0.7% (inactive) in assay [1], 25.6% (inactive) in assay [3], -2.47% (inactive) in assay [7] and 20.7% (inactive) in assay [8]. For the same compound, the inhibition of aggregation in assay [2] is -7.2% (inactive). In addition, the figures for the nuclei count in assay [2] and in assay [3] were 87.1% and 98.6%, respectively. In assay [4], the fluorescence slope is -0.466 (inactive). For the same compound, the NADPH fluorescence slope in assay [5] was -4.7e-05 (inactive). The slope in assay [6] is 0.00625 (inactive).

`CCCCC(=O)Nc1ccc(NC(=O)C2CC2)nc1`: in assay [1], the cell count was 558. In addition, the inhibition in assay [1] was 19.2% (inactive); in assay [3], 22.7% (inactive); in assay [7] it was 3.06% (inactive); in assay [8] it was -2.76% (inactive). Besides, the inhibition of aggregation in assay [2] was 16% (inactive). Further, the nuclei count in assay [2] was determined as 67.6%; in assay [3], 94.2%. Further, the fluorescence slope in assay [4] is -0.474 (inactive). The NADPH fluorescence slope in assay [5] was -6e-05 (inactive). Moreover, the slope in assay [6] was 0.00505 (inactive).

Consider `CC1(C)CC(=O)C(C=NCC2CCNCC2)=C(O)C1`, for which the cell count in assay [1] turned out to be 249. In addition, the inhibition is -2.1% (inactive) in assay [1], -10.9% (inactive) in assay [3], 3.67% (inactive) in assay [7] and 27.1% (inactive) in assay [8]. For the same compound, the inhibition of aggregation in assay [2] is 6.8% (inactive). In addition, the nuclei count in assay [2] is 74.8%; in assay [3], 116%. Also, in assay [4], the fluorescence slope was -0.466 (inactive). Besides, the NADPH fluorescence slope in assay [5] is -4.9e-06 (inactive). In addition, the slope in assay [6] is 0.00268 (inactive).

With `O=C(CSc1nnc(-c2ccccc2Br)o1)Nc1cccc2ccccc12`, the cell count in assay [1] was 541. Also, the inhibition in assay [1] is -12.1% (inactive); in assay [3] it was 33.7% (inactive); in assay [7] it was 1.31% (inactive); in assay [8], -12.6% (inactive). In assay [2], the inhibition of aggregation was 16.2% (inactive). Besides, the nuclei count in assay [2] is 81.3%; in assay [3] it was 65.3%. In addition, the fluorescence slope in assay [4] was -0.546 (inactive). In addition, in assay [5], the NADPH fluorescence slope was 2.3e-05 (inactive). The slope in assay [6] was 0.00661 (inactive).

The values are drawn from PubChem BioAssay.
